# FBA Mtb inh: Mtb fructose-bisphosphate aldolase inhibition; P9WQA3; 360,000 tested, 2.3% active; inhibition, % at 1 µM; purified M. tuberculosis FBA, fluorescence read-out; in the data active means inhibition above about 27%;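 further: 0% = vehicle and 100% = reference inhibitor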
# Rv3671c protease: Rv3671c (M. tuberculosis) protease inhibition. inhibition, % at 5.96 µM. P9WHR9. 320,000 tested, 0.048% active; in the data active means inhibition above about 38%;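 further: extracellular domain of Rv3671c used as enzyme; 0% = enzyme with DMSO and 100% = no enzyme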
# Target sequence (P9WHR9 whole entry, looked up, the tested form may be a part): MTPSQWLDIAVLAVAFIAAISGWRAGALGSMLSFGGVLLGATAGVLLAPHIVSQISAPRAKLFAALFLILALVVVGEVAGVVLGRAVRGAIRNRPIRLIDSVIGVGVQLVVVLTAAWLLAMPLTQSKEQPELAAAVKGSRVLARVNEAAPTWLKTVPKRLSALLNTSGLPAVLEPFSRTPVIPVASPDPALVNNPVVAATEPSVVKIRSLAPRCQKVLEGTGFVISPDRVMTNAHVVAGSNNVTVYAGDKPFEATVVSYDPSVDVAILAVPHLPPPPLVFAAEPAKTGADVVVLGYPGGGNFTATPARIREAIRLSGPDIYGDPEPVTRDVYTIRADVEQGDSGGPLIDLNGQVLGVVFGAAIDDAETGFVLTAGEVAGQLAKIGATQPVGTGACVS
# GDH-TPI counter: counter-screen for M. tuberculosis FBA inhibitors: GDH-TPI coupled enzymes | GDH-TPI coupled enzyme counterscreen, NADH absorbance | 360,000 tested, 1.2% active | inhibition, % at 4.8 µM; in the data active means inhibition above about 30%;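 further: 0% = DMSO wells and 100% = wells lacking the enzyme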
# Mtb UGM inh: blocks M. tuberculosis UGM enzyme | inhibition, % at 10 µM | P9WIQ1 | purified UGM, fluorescence polarization probe displacement | 320,000 tested, 0.06% active; in the data active means inhibition above about 10%, passing the limit was not always enough
# * marks the source's active call; other numbers are inactive results; · = no result shown; + = active, no number. Rows were chosen to be rich in hits. Some 3.5% of all compounds tested hit in one or more screens of this group.
SMILES,FBA Mtb inh,Rv3671c protease,GDH-TPI counter,Mtb UGM inh
Cc1nn(-c2cccc(Cl)c2)c2nc(-c3ccco3)cc(C(=O)O)c12,19.8,-4.0,16.4,-0.9
CC1=CC(=O)C2=C(C)CCC3C(C)C(=O)OC3C12 (centres undefined),-0.9,·,0.0,·
COCCn1cc(C(=O)NCCN(C)C)c2c3ccccc3n(C)c2c1=O,21.7,-7.0,12.0,-3.8
CC(=O)c1cccc(-c2ccnc3c2CC(C(=O)NCC2CCOCC2)O3)c1 (centres undefined),-2.9,·,0.9,·
COCCCn1c(=O)/c(=C/c2ccccc2OC(F)F)s/c1=C(\C#N)C(=O)NCCOC,0.5,·,17.9,·
CC(C)n1c(=O)c2ccccc2n1Cc1cn(Cc2ccccc2)nn1,114.8*,·,·,·
O=C(O)c1cc2c(s1)-c1ccccc1CC2,190.8*,-1.1,51.9*,-0.5
COc1ccc(OCC(=O)N2CCN(C(=O)c3ccc(F)cc3)CC2)cc1,-1.2,1.9,-1.4,-1.3
CC(C)CCNC(=O)c1cc2c(=O)n3ccccc3nc2s1,120.8*,-12.8,25.9,-0.4
N#Cc1c(-c2ccccc2)nc(SCC(=O)Nc2ccc(OC(F)(F)Cl)cc2)[nH]c1=O,4.1,-33.8,8.0,-2.0
CC1(CC(=O)N/N=C/c2ccc(-c3ccc(Cl)cc3)o2)OCCO1,0.2,-11.6,54.6*,-1.3
CC1S/C(=N/N=C/c2cccs2)NC1=O (centres undefined),0.3,1.3,42.3*,-0.4
CN(C)c1ccc(C(=O)Nc2nnc(-c3ccc(Cl)cc3)o2)cc1,5.3,16.2,34.7*,-0.2
CCc1nc2oc(C(=O)c3ccccc3)c(N)c2c2c1COC(C)(C)C2,3.1,7.1,-0.6,2.2
CCCCc1nnc(NC(=O)c2ccc3[nH]c(=O)c(=O)[nH]c3c2)s1,18.5,-21.3,45.9*,1.6
C=CS(=O)(=O)c1c2cc(OC)ccc2nc2ccc(OC)cc12,38.2*,·,8.6,·
CN(C)c1ccc(/C=[N+](\[O-])C2SC(=S)N(C)C2(C)C)cc1 (centres undefined),-3.1,3.0,34.3*,0.5
COCCOC(=O)c1cc(C(=O)c2cc(F)ccc2O)coc1=N,17.0,1.2,36.6*,0.9
Cc1ccc(N(C)S(=O)(=O)c2cccc(C(=O)Oc3ccc4c(C)cc(=O)oc4c3)c2)cc1,131.3*,-13.1,1.5,2.8
COc1ccc(OCc2cc(/C=N\NC(=O)c3ccccc3)ccc2OC)cc1,0.8,-48.3,19.5,1.4
Cc1c(CC(=O)O)c(=O)oc2c(C)c(OCc3nn[nH]n3)ccc12,147.4*,10.2,30.4,-0.7
